Measured values as given in PubChem BioAssay (Tox21).
Results filed as inconclusive are left out. Values without a mark were called inactive. Activity calls are given as the source filed them. Calls come from the whole dose curve; as a rule, active = well fitted activation curve with a large enough effect in the repeat runs; inconclusive = weak or mixed curves; inactive = flat fitted curve, though single readings scatter.

Experiment: A CellTox Green Cytotoxicity Assay to monitor cytotoxicity in HEK293 cells - 8 hour (AID 1224884); note: nearly all actives have a fitted effect of over 35% in size
Conditions: CellTox Green fluorescence; series mostly up to 76.8 µM; cytotoxicity increase: at the top concentration
Description: National Center for Advancing Translational Sciences [NCATS]
NIH Chemical Genomics Center [NCGC]
U.S. Environmental Protection Agency [EPA]
National Institutes of Environmental Health Sciences [NIEHS]
National Toxicology Program [NTP]
Cell-based models are critical for drug discovery. Determining the natural cytotoxic effects resulting from test compounds is an essential research activity. A CellTox Green Cytotoxicity Assay to monitor cytotoxicity in real time of continues cell culture during 40 hours of the compound treatment was used to screen Tox21 10K library compounds in Hek293 cells. CellTox Green Cytotoxicity Assay is a nonlytic, homogeneous, biofluorescent method to measure cytotoxicity in cell culture after experimental manipulation. The assay system uses a proprietary asymmetric cyanine dye that is excluded from viable cells but preferentially stains the dead cell's DNA. […] Viable cells produce no appreciable increases in fluorescence. Therefore, the fluorescence signal produced by the binding interaction with dead cell DNA is proportional to cytotoxicity.
The mixture of Hek293 cell suspension and reagents were dispensed at 600cells/6 ul/well in 1536-well tissue culture treated black solid bottom plates using a Multidrop dispenser. After the assay plates were incubated at a 37 C/5% CO2 incubator for 5 hours, 23 nL of compounds dissolved in DMSO, positive and negative controls was transferred to the assay plate by a pintool work station. The plates were incubated at 37 C for 40 hours. The fluorescence intensity were measured at 0h, 8h, 16h, 24h, 32h and 40h time points using ViewLux plate reader during compound treatment.
% is set by controls: 0 for no effect and ±100 for the full control effect; potency is the fitted concentration of half-maximal effect.

SMILES | cytotoxicity increase | Potency
CC(CN(C)C)CN1c2ccccc2CCc2ccccc21 (stereo not given) | -0.0118% [at 35.3 µM] | 
ClC/C=C\CCl | -2.7% | 
COc1ccc(-n2nc(CCC(=O)N(C)O)cc2-c2ccc(Cl)cc2)cc1 | -9.84% [at 35.3 µM] | 
Cc1c(C(=O)O)cccc1[N+](=O)[O-] | -3.96% | 
COc1cccc(O)c1 | -10.2% | 
CCc1cccc(CC)c1NC(=O)C(=O)O | 22.4% | 
CCOC(=O)N1CCC(=C2c3ccc(Cl)cc3CCc3cccnc32)CC1 |  | inactive
CSc1ccc2c(c1)N(CCC1CCCCN1C)c1ccccc1S2 (stereo not given) |  | 34.5 µM (active)
C=C(C)C(=O)OCCC[Si](Cl)(Cl)Cl | -0.905% | 
O=C1NC2CCCCN2C12CCN(CCCN1c3ccccc3CCc3ccc(Cl)cc31)CC2 (stereo not given) | -1.51% [at 35.3 µM] | 
COc1ccccc1C=O | 17.9% | 
CC1=CP(=O)(c2ccccc2)CC1 (stereo not given) | -7.51% | 
CCCC(CC)CCCCCCCN (stereo not given) |  | 50.2 µM (active)
Cc1ccc(CCn2c3c(c4cc(Cl)ccc42)CN(C)CC3)cn1 | -0.17% [at 35.3 µM] | 
CC1=C(/C=C/C(C)=C/C=C/C(C)=C/C(=O)Nc2ccc(O)cc2)C(C)(C)CCC1 |  | inactive
CC1CCCNC1 (stereo not given) | -15.7% | 
O=Nc1ccc(NO)cc1 | -1.66% | 
Oc1c(Br)cc(Br)c2cccnc12 | 1.67% [at 35.3 µM] | 
OCCCS | -11.5% | 
CCN(CC)c1ccc(N)cc1 | -15.9% | 

SMILES | cytotoxicity increase | Potency
CC(C)(C)c1n[nH]c(=O)n(N)c1=O | -8.9% | 
CCO[Si](CCCSSSSCCC[Si](OCC)(OCC)OCC)(OCC)OCC | 22.8% | 
CN1[C@@H]2CC[C@@H]1CC(OC(=O)C(CO)c1ccccc1)C2 (stereo not given in full) | 9.52% [at 35.3 µM] | 
Clc1ccc(C(Cn2ccnc2)OCc2c(Cl)cccc2Cl)c(Cl)c1 (stereo not given) | 18% [at 35.3 µM] | 
O=C[C@H](O)[C@H](O)[C@H](O)CO | -0.442% | 
CCO[Si](C)(C)OCC | 16.1% | 
CN(Cc1cc(Br)cc(Br)c1N)C1CCCCC1 | 20.2% [at 35.3 µM] | 
CCCCCCCC(=O)OCC | 4.5% | 
CCCCOCC | -0.0856% | 
Cc1cncc(C)c1 | 16.8% | 
C=CC(=O)OCCC#N | -6.42% | 
C/C=C/C(=O)C1=C(C)CCCC1(C)C | 15.4% | 
CCCOc1sc(C(=O)N2CCC(c3cc(CN)ccc3F)CC2)c(C)c1Br |  | 40 µM (active)
Brc1ccccc1-c1ccccc1 | 3.34% | 
Clc1cc(Cl)c(-c2c(Cl)c(Cl)cc(Cl)c2Cl)cc1Cl | -5.64% [at 35.3 µM] | 
C=CCCCCCCC=C | -3.02% | 
CN(C)CCN1CCOCC1 | 4.96% | 
CC1(C)C(=O)N(Br)C(=O)N1Br | -3.36% | 
COC(=O)CC(C)CCC=C(C)C (stereo not given) | -2.08% | 
CNC(=S)NN | -0.924% | 
